Reference: ChEMBL document CHEMBL3988442, “University of Dundee, Small-Polar-MMV Screening Library” (2021)
About 1,200 (3.2%) of roughly 38,000 compounds showed an effect of 50% or more. The median lay at about -58%. This excerpt belongs to a sample that is enriched for strong results.

Tested on: Plasmodium falciparum
Test: Calibr Malaria Delayed Death Assay SOP
Type: functional, organism-based
Design: scale not given: in the data most compounds retested in dose-response had high values
Conditions: concentration 4.99e-06 (unit not given; other assays of the set use mol/L)

In order of rising “Percent Effect” value:
1. Cc1nc2oc(C(=O)N3CCOCC3)c(N)c2c2c1CCCC2  -269.1%
2. COc1cc(C2CC(=O)Nc3c2nc2n3CCCC2)cc(OC)c1O (stereo not drawn)  -209%
3. Cl.c1cc(OCc2ccc3c(c2)OCO3)ccc1CNC1CC1  -194.6%
4. CC1CCCN(Cc2ccc(CNC(=O)NCc3ccon3)cc2)C1 (stereo not drawn)  -178.1%
5. O=C(Nc1cccc(OCC(F)F)n1)c1ccncc1F  -156.1%
6. CS(=O)(=O)NC[C@]12COC[C@H]1CN(C(=O)CC1CCCC1)C2  -153.3%
7. COCCC(=O)N1CCC2(CN(Cc3cccc(Cl)c3)C2)C1  -141.8%
8. O=C(NCC(O)CO)Nc1cc(Br)ccc1F (stereo not drawn)  -140%
9. O=C(NCC1CC1)C1CCC2(CCN(C(=O)c3ccccn3)CC2)O1.O=C(O)C(F)(F)F (stereo not drawn)  -137.4%
10. CC(=O)N(C)c1nc(CN2CCCCC2Cn2cncn2)cs1 (stereo not drawn)  -131.1%
11. CC(=O)N(C)c1nc(CN2CCCC2Cn2cncn2)cs1 (stereo not drawn)  -120.1%
12. O=C(C1=COCCO1)N1CC(Oc2nc3c(Cl)cccc3s2)C1  -117.3%
13. Cn1cnc2nc3n(c2c1=O)CCC3  -114.6%
14. CN(Cc1ccc(N(C)C)cc1)C(=O)NCc1nnc2n1CCC2  -107.1%
15. Cc1ccc(C(=O)N2CCOCC3(CCN(C4CCOCC4)C3)C2)o1.O=C(O)C(F)(F)F (stereo not drawn)  -106.4%
16. CCN(CC)c1ccc(-c2ccc(C)c(S(N)(=O)=O)c2)nn1  -97.64%
17. Cc1cc(CN(C)C2CCCN(Cc3noc(C)n3)C2)no1 (stereo not drawn)  -96.62%
18. O=C(NCc1cccnc1N1CCc2ccccc2C1)c1cc(=O)[nH][nH]1  -96.6%
19. Cc1ccc(CNC(C)(C)c2noc(C(C)(C)C)n2)o1  -93.54%
20. CC(=O)N(C)c1nc(CN2CCCC2c2cnn(C)c2)cs1 (stereo not drawn)  -87.18%
21. NS(=O)(=O)c1cnn(CCC(=O)N(C2CCCCC2)C2CC2)c1  -77.61%
22. Cn1nnc(NCc2ccc(OCc3ccc(Cl)cc3)cc2)n1  -71.17%
23. CNc1c(NCc2ccco2)c(=O)c1=O  -69.06%
24. Cn1cc(CN2CC[C@@H]3[C@H]2CCC(=O)N3c2ccccc2)cn1.O=C(O)C(F)(F)F  -62.18%
25. Cc1nc(CN2CCCC(NCCOc3ccccc3)C2)no1 (stereo not drawn)  -60.44%
26. Cn1cc(CN2CCCC3(COCCN(Cc4c[nH]nn4)C3)C2)cn1.O=C(O)C(F)(F)F.O=C(O)C(F)(F)F (stereo not drawn)  -58.09%
27. CO[C@@H]1CC[C@H]2[C@H]1OCCN2C(=O)C1CCOCC1  -57.64%
28. Cc1noc2ncc(S(=O)(=O)N3CCCC(C)(C)CC3)cc12  -55%
29. CN1CCNC(=O)C1CC(=O)NCCc1cnn(-c2ccccc2)c1 (stereo not drawn)  -54.63%
30. CCN1CCC(CNc2nccc(C)n2)(N(C)C)CC1  -52.36%
31. COc1ccccc1C(O)Cn1cc(C(=O)NCc2ccco2)nn1 (stereo not drawn)  -49.33%
32. Cc1nc(CN2CCCC(N(C)Cc3cnn(C)c3)C2)no1 (stereo not drawn)  -49.27%
33. O=C(O)C(F)(F)F.c1cnc(N2CC[C@@H](OCC3CC3)[C@@H]2Cc2cccnc2)nc1  -48.06%
34. O=C(O)C(F)(F)F.O=C(O)C(F)(F)F.O=C(O)C(F)(F)F.c1cncc(CN2CCC3(COCCN(C4CCOCC4)C3)C2)c1 (stereo not drawn)  -45.9%
35. COCCN1C(=O)CC[C@@H]2[C@H]1CCN2S(=O)(=O)c1cccs1  -44.47%
36. CCC(CO)N(C/C(C)=C/c1ccco1)Cc1ccco1 (stereo not drawn)  -44.13%
37. COC(=O)CCC(=O)N1CCC2(CN(Cc3cccc(Cl)c3)C2)C1  -43.68%
38. c1cc(-c2cn[nH]c2)ccc1CN1CCCCC1  -42.56%
39. c1cc(CN2CCOCC3(CCN(C4CCOCC4)C3)C2)ccn1 (stereo not drawn)  -42.35%
40. Cc1ccc(C(=O)N2CCC3(CCCC3)CC2)c(=O)[nH]1  -40.97%
41. Cc1nnc([C@@]23CCO[C@@H]2CCN(Cc2cccc4ccccc24)C3)o1  -36.67%
42. CS(=O)(=O)NCC1CCCCN1Cc1ccccc1C#N (stereo not drawn)  -35.93%
43. CCc1nnc2n1CCN(Cc1nc3c(F)cccc3[nH]1)C2  -34.12%
44. Cc1occc1C(=O)N1CCOCC2(CCN(C3CCOCC3)C2)C1.O=C(O)C(F)(F)F (stereo not drawn)  -32.59%
45. Cc1nc(CN2CCCC(NCc3nc4ccccc4s3)C2)no1 (stereo not drawn)  -31.98%
46. O=C(NCCc1csc(-c2ncccn2)n1)c1cnn2c1CCCC2  -31.93%
47. O=C(N1CCOCC1)[C@@]12CCO[C@@H]1CCN(Cc1cccc(F)c1)C2.O=C(O)C(F)(F)F  -31.47%
48. Cc1nc(C)n(CC2CN(CCCOc3ccccc3)CCO2)n1 (stereo not drawn)  -31.23%
49. Cc1ncnc2c1CCN(CC(=O)N(C)C)CC2.O=C(O)C(F)(F)F  -30.27%
50. CCOc1ncccc1CNS(=O)(=O)c1ccc2c(c1)CCO2  -29.02%
51. CC(C)(C)c1cc2ncn(CCCN3CCCCC3CO)c(=O)c2s1 (stereo not drawn)  -23.08%
52. O=C(O)C(F)(F)F.O=C(c1ccoc1)N1CCOC2(COCCN(CC3CC3)C2)C1 (stereo not drawn)  -22.12%
53. Cc1ccc(C(=O)N2CCO[C@H]3[C@H](OCC4CCOCC4)CC[C@@H]32)o1  -19.31%
54. Cc1cccc2nc(CN3CCCC(C)C3)cc(=O)n12 (stereo not drawn)  -16.65%
55. O=C(C1CCOCC1)N1C[C@H]2CCC[C@@]2(COc2cccnc2)C1.O=C(O)C(F)(F)F  -16.46%
56. O=C(O)C(F)(F)F.O=C([C@@H]1C[C@@H]2CCN(C3CCOCC3)C[C@H]2O1)N1CCOCC1  -14.29%
57. O=C(C[C@@H]1COC[C@H]2CN(Cc3ccccc3)C[C@@H]12)N1CCCC1.O=C(O)C(F)(F)F  -13.07%
58. CC(CN1CC[C@@H]2CCCC[C@@H]2C1)n1cnc2ccccc21 (stereo partly drawn)  -12.48%
59. Cc1nc(CN2CCCC(NCc3ccc4ccccc4c3)C2)no1 (stereo not drawn)  -12.45%
60. CC(C)(C(=O)NCC(=O)N1CCCC1)c1ccccc1F  -11.95%
61. Cc1ccc(-c2nc(CN3CCCC3Cn3cncn3)co2)cc1 (stereo not drawn)  -9.69%
62. COc1ccc2nnc(CCC(=O)Nc3nc4c(s3)CCC4)n2n1  -9.679%
63. CCc1nc(CN2CCCC(N(C)Cc3nc(C)c(C)o3)C2)no1 (stereo not drawn)  -5.85%
64. CC1CS(=O)(=O)CCN1Cc1ccccc1N(C)C (stereo not drawn)  -5.29%
65. O=C(O)C(F)(F)F.O=C(c1ccco1)N1CCOCC2(CCN(C3CCOCC3)C2)C1 (stereo not drawn)  -3.89%
66. COC(=O)c1ccc(CNC(C)(C)c2ccccc2OC)o1  -1.138%
67. O=C(NCc1cccs1)[C@H]1CC[C@@H]2[C@@H](CCN2Cc2ccoc2)O1.O=C(O)C(F)(F)F  4.133%
68. Cn1cc(C(=O)CC2CCCN2C(=O)c2c[nH]c3ccccc23)cn1 (stereo not drawn)  4.786%
69. CCN(C(C)=O)c1nc(CN2CCCCC2Cn2cncn2)cs1 (stereo not drawn)  7.085%
70. O=C1NC(c2ccccc2)=N[C@@]12CC[C@@H]1CN(Cc3ccncc3)C[C@@H]12  12.66%
71. O=C1NC(c2ccccc2)=N[C@@]12CC[C@@H]1CN(Cc3ccco3)C[C@@H]12  17.95%
72. COc1ccccc1OCCNC1CCCN(Cc2noc(C)n2)C1 (stereo not drawn)  19.3%
73. CCn1ccnc1CNCc1ccc(C)cc1OC(C)(C)C  21.04%
74. CCCC1(CNCc2ncc[nH]2)CCC1  24.35%
75. O=C(O)C(F)(F)F.O=C(O)C(F)(F)F.c1cc(CN2CCCC3(COCCN(Cc4c[nH]nn4)C3)C2)cs1 (stereo not drawn)  27.82%
76. Cc1cccc(CN2CCOCC3(CCN(C4CCOCC4)C3)C2)n1.O=C(O)C(F)(F)F.O=C(O)C(F)(F)F.O=C(O)C(F)(F)F (stereo not drawn)  40.9%
77. c1ccc(CC2(CNCc3ncc[nH]3)CCC2)cc1  42.05%
78. Cc1nc(CN2CCCC(NCc3cccc4ccccc34)C2)no1 (stereo not drawn)  57.02%
79. Cc1nc(CN2CCCC(N(C)Cc3c(C)noc3C)C2)no1 (stereo not drawn)  57.32%
80. O=C1NC(c2ccccc2)=N[C@@]12CC[C@@H]1CN(Cc3ccoc3)C[C@@H]12  57.5%
81. CN(C)c1ccccc1CN1CCCCC1CNS(C)(=O)=O (stereo not drawn)  58.92%
82. COc1ccc(CN2CCOCC3(CCN(C4CCOCC4)C3)C2)cc1.O=C(O)C(F)(F)F.O=C(O)C(F)(F)F (stereo not drawn)  59.83%
83. Fc1cccc(CN2CCOC3(COCCN(CC4CC4)C3)C2)c1.O=C(O)C(F)(F)F.O=C(O)C(F)(F)F (stereo not drawn)  61.62%
84. CC(=O)N(c1ccc(C)cc1)c1nc(CN2CCCCC2C)cs1 (stereo not drawn)  61.62%
85. Fc1ccc(CN2CCCC3(COCCN(Cc4c[nH]nn4)C3)C2)cc1.O=C(O)C(F)(F)F.O=C(O)C(F)(F)F (stereo not drawn)  61.69%
86. COc1ccccc1C(C)(C)NCc1ccco1  64.69%
87. CCC1(CNCc2ncc[nH]2)CCCC1  66.04%
88. COc1ccccc1C(C)(C)NCc1ccc(C)o1  77.27%
89. Fc1cccc(CN2CCOCC3(CCN(C4CCOCC4)C3)C2)c1.O=C(O)C(F)(F)F.O=C(O)C(F)(F)F (stereo not drawn)  77.57%
90. Cc1cccc(CN2CCOCC3(CCN(C4CCOCC4)C3)C2)c1.O=C(O)C(F)(F)F.O=C(O)C(F)(F)F (stereo not drawn)  78%
91. Cc1nc(CN2CCCC(NCCc3ccccc3Cl)C2)no1 (stereo not drawn)  81.78%
92. CC(=O)N(c1ccc(C)cc1)c1nc(CN2CCCC(C)C2)cs1 (stereo not drawn)  82.35%
93. CC(=O)N(c1ccc(F)cc1)c1nc(CN2CCCC2C(C)C)cs1 (stereo not drawn)  89.73%
